Measured values: PubChem BioAssay (NCI)
About 83,000 compounds went through this panel and 20% of them were active in at least one assay; those are over-represented in the sample as a whole.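 Cells were grown in 96-well plates and exposed to the test compound at a single concentration for 48 hours; results are reported as percent growth, with values below 10 considered active.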 Unmarked numbers belong to inactive results. Calls of active or inactive are those of the source.

Tested on: HL-60(TB) leukemia
Assay: NCI-60 one-dose screen, 48 h (100 = growth as untreated, 0 = no growth, -100 = all killed)
Conditions: 10 µM unless noted

In the case of `CN(C)C(=O)Nc1nc2cc(Cl)c(Cl)cc2[nH]1`, the growth is reported as -29.9% (active).
In the case of `Cc1cc(Cl)ccc1NS(=O)(=O)c1ccc(-c2cnc(C3CC3)o2)cc1`, the growth is reported as -36% (active).
With `Cc1cc(NCc2cc(Nc3ccnc4cc(Cl)ccc34)ccc2F)nc(N2CCCC2)n1` the growth was -59.5% (active).
`CC1(C)CC(OCCCC[P+](c2ccccc2)(c2ccccc2)c2ccccc2)CC(C)(C)N1O` was tested, and the growth was -37.4% (active).
For `COc1cc(/C=C2\CCCC3C2=Nc2ccccc2NC3c2cc(OC)c(OC)c(OC)c2)cc(OC)c1OC` (stereo not given), the growth was 1.55% (active).
In the case of `CN(C)CCCNCc1ccc(-c2ccc(F)c(Cl)c2)o1`, the growth is reported as -4.95% (active).
For `C=CC(=O)Nc1ccc(Nc2nccc(-c3ccc(N4CCCC4)c(C#N)c3)n2)cc1`, the growth was -71.8% (active).
`CC(=O)[C@H]1CC[C@]2(C)[C@@H]1CC[C@@H]1[C@@]3(C)C/C(=C/c4cccnc4)C(=O)C(C)(C)[C@@H]3CC[C@]12C` was tested, and the growth was 8.47% (active).
With `C=C(C)[C@@H]1CC[C@]2(C)[C@H](CC[C@@H]3[C@@H]([C@@](C)(O)CCC=C(C)C)CC[C@]32C)[C@@]1(C)CCC(=O)N1CCN(C)CC1` the growth was -32.3% [100 µM] (active).
For `Cc1cc(N(CCCNc2ccnc3cc(Cl)ccc23)Cc2ccc3c(c2)OCO3)nc(N2CCCCC2)n1`, the growth was -68.4% (active).
In the case of `CCOC(=O)C1=C(C)N=C2SC=C(c3ccccc3)N2[C@H]1c1cn[nH]c1-c1ccc(Cl)cc1`, the growth is reported as 1.71% (active).
With `C/C(=N/NC(=S)Nc1ccccc1)c1nc2ccc(Cl)cc2[nH]1` the growth was -11.7% (active).

In order of falling growth:
1. CC(C)=CC(=O)C1C(=O)c2ccccc2C1=O  120%
2. CCCCN(C=S)CCCC  104%
3. Cc1cc(C(C)(C)C)cc(C)c1CC1=NCCN1  102%
4. Clc1ccc(Cc2nc3ccccc3s2)cc1  98.6%
5. O=c1[nH]c(NCc2ccccc2)nc2nc(Nc3ccc(NC(=S)Nc4ccccc4)cc3)nc(-c3ccc(O)cc3O)c12  98.4%
6. O=C(NCCNc1nccc(-c2c(-c3cccc(O)c3)nc3sccn23)n1)Nc1cc(C(F)(F)F)cc(C(F)(F)F)c1  97.3%
7. Cn1ncc2c(Nc3ccccc3Cl)nc(Cl)nc21  96.1%
8. Nc1nc2ccccc2c2c(=O)c3cccc(Cl)c3sc12  93.7%
9. COc1ccccc1N1C(=O)/C(=C/C2=Cc3ccccc3OC2)SC1=S  92.9%
10. O=C1CN2CCC1C/C2=C\c1ccnc2c(Cl)cccc12 (stereo not given)  91.8%
11. CCCCCCCCC(=O)OCCCC(CCC(CCC1CCCO1)OC(=O)CCCCCCCC)OC(=O)CCCCCCCC (stereo not given)  89%
12. CCOC(=O)C1=C(C)N=C2SC=C(c3ccc(F)cc3)N2[C@H]1c1cn(-c2ccccc2)nc1-c1ccc(Cl)cc1  88.3%
13. CC1(C=O)NC(=O)NC1=O (stereo not given)  87.5%
14. CC(=O)OCc1cc(-c2nc3ccccc3[nH]c2=O)nn1-c1ccc(Cl)cc1  84.5%
15. O=C(COc1ccc(/C=C2\CSc3ccccc3C2=O)cc1)c1ccc(Cl)cc1  80%
16. COc1ccc(/C(C)=N/NC(=O)CSc2nc3ccccc3c(=O)n2CCc2ccc(S(N)(=O)=O)cc2)cc1  76.7%
17. CCN(CC)CCCNC(=O)c1ccc(N)cc1  76.5%
18. Cc1ccc(S(=O)(=O)NCCCNc2cc(-c3cn(C(C)(C)C)nc3-c3cccc(O)c3)ccn2)cc1  66.6%
19. CC/C=C\C[C@H](O)C/C=C1/C(=O)C=C[C@@H]1C/C=C\CCCC(=O)OCCS(=O)(=O)c1ccccc1  62.1%
20. O=C1/C(=C\c2ccc(Cl)cc2)CN(C(=O)c2ccccc2)C/C1=C\c1ccc(Cl)cc1  58%
21. COC(=O)[C@H]1CCCN1C(=O)[C@H]1CCCN1C(=O)[C@H](Cc1c[nH]c2ccccc12)NC(=S)Nc1cc(C(F)(F)F)cc(C(F)(F)F)c1  53.4%
22. COc1cc(-c2nn(-c3ccc(C(=O)O)cc3)cc2C(=O)O)ccc1O  46.1%
23. Nc1c2c(nc3ccc(Cl)cc13)CC(c1ccc(O)cc1)CC2=O (stereo not given)  18.9%
24. CCN(CC)CCNc1ccc(C)c2sc3cc(Cl)ccc3c(=O)c12  17%
25. COc1ccc2c(O)c(/C=C3\N=Nc4ccccc43)oc2c1C[C@H]1CCNC[C@H]1F  14.4%
26. Nc1no[n+]([O-])c1-c1nnc2c(n1)-c1ccccc1C2=O  13.1%
27. CCCCCCCCCCN=C(c1ccc(N(C)C)cc1)c1ccc(N(C)C)cc1  11.2%
28. C=C1C(=O)O[C@H]2[C@H]1CC/C(COC(=O)/C=C\C(=O)NCc1ccc(Cn3c(=O)sn(CCCCl)c3=O)cc1)=C\CC[C@@]1(C)O[C@@H]21  10.8%
